Results as given in PubChem BioAssay (NCI).
This is part of a sample that, as a whole, favours compounds with a hit. Of some 83,000 tested, about 20% had one in any assay.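 Each cell line was grown in a 96-well plate and treated with one concentration of compound for 48 hours. Values below 10 were considered active.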

What was measured:
Assay in all cases: NCI-60 one-dose screen, 48 h (100 = growth as untreated, 0 = no growth, -100 = all killed)
NCI-H23 lung = conditions: 10 µM unless noted
NCI-H226 lung = conditions: 10 µM unless noted
NCI-H322M lung = conditions: 10 µM unless noted
HOP-62 NSCLC = conditions: 10 µM unless noted
NCI-H460 lung = conditions: 10 µM unless noted
HOP-92 NSCLC = conditions: 10 µM unless noted
NCI-H522 lung = conditions: 10 µM unless noted
A549/ATCC NSCLC = conditions: 10 µM unless noted
786-0 renal = conditions: 10 µM unless noted
COLO 205 colon = conditions: 10 µM unless noted
DU-145 prostate = conditions: 10 µM unless noted
K-562 leukemia = conditions: 10 µM unless noted
MALME-3M melanoma = conditions: 10 µM unless noted
MDA-MB-231 breast = conditions: 10 µM unless noted
RXF 393 renal = conditions: 10 µM unless noted
SF-268 CNS = conditions: 10 µM unless noted
SF-295 CNS = conditions: 10 µM unless noted
SF-539 CNS = conditions: 10 µM unless noted
UACC-257 melanoma = conditions: 10 µM
M14 melanoma = conditions: 10 µM unless noted

Measured: growth

O=C(CCC(=O)OC1CCCC1)OC1CCCC1
inactive: NCI-H23 lung 105% | NCI-H226 lung 96.3% | NCI-H322M lung 97% | HOP-62 NSCLC 109% | NCI-H460 lung 104% | HOP-92 NSCLC 73.1% | NCI-H522 lung 79.8% | A549/ATCC NSCLC 91.4% | 786-0 renal 104% | COLO 205 colon 116% | DU-145 prostate 102% | K-562 leukemia 96% | MALME-3M melanoma 102% | MDA-MB-231 breast 105% | RXF 393 renal 97.6% | SF-268 CNS 99.7% | SF-295 CNS 99.3% | SF-539 CNS 87.8% | UACC-257 melanoma 85.4% | M14 melanoma 112%

Cc1ccc(Cn2c(-c3nonc3N)nc3ccccc32)cc1
inactive: NCI-H23 lung 83.3% | NCI-H226 lung 82.7% | NCI-H322M lung 86% | HOP-62 NSCLC 76.5% | NCI-H460 lung 71.4% | HOP-92 NSCLC 77.6% | NCI-H522 lung 66.4% | A549/ATCC NSCLC 57.3% | 786-0 renal 92.3% | COLO 205 colon 80% | DU-145 prostate 100% | K-562 leukemia 12.9% | MALME-3M melanoma 81.6% | MDA-MB-231 breast 83.5% | RXF 393 renal 82.1% | SF-268 CNS 81.5% | SF-295 CNS 82.3% | SF-539 CNS 80.4% | UACC-257 melanoma 89.6% | M14 melanoma 66.4%

CC(=O)OC[Si](C)(C)c1ccccc1
inactive: NCI-H23 lung 112% | NCI-H226 lung 95.9% | NCI-H322M lung 109% | HOP-62 NSCLC 110% | NCI-H460 lung 103% | HOP-92 NSCLC 92.1% | NCI-H522 lung 103% | A549/ATCC NSCLC 95.8% | 786-0 renal 96.9% | COLO 205 colon 117% | DU-145 prostate 113% | K-562 leukemia 102% | MALME-3M melanoma 110% | MDA-MB-231 breast 105% | RXF 393 renal 107% | SF-268 CNS 103% | SF-295 CNS 91.6% | SF-539 CNS 96.2% | UACC-257 melanoma 92.3% | M14 melanoma 97.8%

N#CC1=C(N)OC2=C(C(=O)CCC2)C1c1ccco1 (stereo not given)
inactive: NCI-H23 lung 97.1% | NCI-H226 lung 103% | NCI-H322M lung 99.1% | HOP-62 NSCLC 91.3% | NCI-H460 lung 110% | HOP-92 NSCLC 106% | NCI-H522 lung 92.7% | A549/ATCC NSCLC 101% | 786-0 renal 101% | COLO 205 colon 110% | DU-145 prostate 108% | K-562 leukemia 98.6% | MALME-3M melanoma 113% | MDA-MB-231 breast 113% | RXF 393 renal 114% | SF-268 CNS 114% | SF-295 CNS 108% | SF-539 CNS 97.5% | UACC-257 melanoma 102% | M14 melanoma 104%

CCC1CCc2nc3sc(C(=O)Nc4cccc(C)c4)c(N)c3cc2C1 (stereo not given)
inactive: NCI-H23 lung 101% | NCI-H226 lung 96% | NCI-H322M lung 94.8% | HOP-62 NSCLC 87% | NCI-H460 lung 88.1% | HOP-92 NSCLC 55.2% | NCI-H522 lung 71.5% | A549/ATCC NSCLC 77.3% | 786-0 renal 94.9% | COLO 205 colon 93% | DU-145 prostate 78.3% | K-562 leukemia 35.8% | MALME-3M melanoma 47.4% | MDA-MB-231 breast 79.8% | RXF 393 renal 83.9% | SF-268 CNS 77.6% | SF-295 CNS 70.4% | SF-539 CNS 73.1% | UACC-257 melanoma 56.3% | M14 melanoma 55.1%

O=c1[nH]c2ccccc2cc1-c1nnc(Cc2ccccc2)o1
inactive: NCI-H23 lung 74.7% | NCI-H226 lung 85.3% | NCI-H322M lung 92.3% | HOP-62 NSCLC 82.6% | NCI-H460 lung 92.2% | HOP-92 NSCLC 76.2% | NCI-H522 lung 71.2% | A549/ATCC NSCLC 83.3% | 786-0 renal 58.3% | COLO 205 colon 64.4% | DU-145 prostate 71.1% | K-562 leukemia 30.8% | MALME-3M melanoma 55.8% | MDA-MB-231 breast 79.6% | RXF 393 renal 76.1% | SF-268 CNS 78.4% | SF-295 CNS 99.7% | SF-539 CNS 80.8% | UACC-257 melanoma 80% | M14 melanoma 65.8%

O=C(CN1CCN(c2cc3c(cc2F)c(=O)c(C(=O)O)cn3C2CC2)CC1)Nc1ccc(C(=O)/C=C/c2ccc(Cl)cc2)cc1
inactive: NCI-H23 lung 105% | NCI-H226 lung 92.5% | NCI-H322M lung 111% | HOP-62 NSCLC 107% | NCI-H460 lung 112% | HOP-92 NSCLC 95.8% | NCI-H522 lung 47.7% | A549/ATCC NSCLC 97.6% | 786-0 renal 88.9% | COLO 205 colon 112% | DU-145 prostate 120% | K-562 leukemia 104% | MALME-3M melanoma 100% | MDA-MB-231 breast 115% | RXF 393 renal 94.1% | SF-268 CNS 121% | SF-295 CNS 82.1% | SF-539 CNS 99.5% | UACC-257 melanoma 103% | M14 melanoma 96.3%

Cc1ccc(OCCn2c(C)nn(-c3ccc(Cl)cc3)c2=O)cc1
inactive: NCI-H23 lung 94.7% | NCI-H226 lung 108% | NCI-H322M lung 108% | HOP-62 NSCLC 103% | NCI-H460 lung 106% | HOP-92 NSCLC 84.1% | NCI-H522 lung 106% | A549/ATCC NSCLC 100% | 786-0 renal 100% | COLO 205 colon 115% | DU-145 prostate 135% | K-562 leukemia 107% | MALME-3M melanoma 99.8% | MDA-MB-231 breast 103% | RXF 393 renal 125% | SF-268 CNS 117% | SF-295 CNS 98.9% | SF-539 CNS 110% | UACC-257 melanoma 104% | M14 melanoma 102%
